Measurements from PubChem BioAssay (EPA / NIEHS).
Where a structure was tested more than once in an assay, its records may differ in their call. The source made the active and inactive calls. Rule for the calls: active = hit-call score of the fitted dose curve at least 0.9, where 1 is the maximum; inactive = score below 0.9.

Columns and labels:
[1] = ATG_EGR_CIS: Attagene CIS-FACTORIAL HepG2 Assay for human Early Growth Response 1 (EGR1) (AID 2282938); conditions: HepG2 Attagene CIS-FACTORIAL EGR reporter mRNA; actives raise or lower the signal
In short: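 HepG2, transient MRTU transfection (cis promoters), 24 h compound. RNA → RT (oligo-dT) → PCR → 6-FAM labelling → HpaI cut → CE fluorescence. Bidirectional fit, DMSO baseline.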

[2] = ATG_M_19_CIS: Attagene CIS-FACTORIAL HepG2 Assay for M19 Transcription Factor (Internal Marker) (AID 2282939); conditions: HepG2 Attagene CIS-FACTORIAL M19 internal marker reporter; actives raise or lower the signal
In short: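 Chemical-treated HepG2 (24 h) with MRTU constructs; reporter transcripts detected by fluorescent RT-PCR fragment analysis on capillary electrophoresis. Internal background marker, DMSO as baseline.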

[3] = ATG_Ets_CIS: Attagene CIS-FACTORIAL HepG2 Assay for human Erythroblast Transformation Specific (ETS) (AID 2282941); conditions: HepG2 ETS cis-reporter transcription, actives raise or lower the signal
In short: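 Human HepG2 hepatoma cells were transiently transfected with promoter-driven reporter constructs and treated for 24 hours. Reporter transcripts were quantified by RT-PCR with fluorescent primer extension; bidirectional curve fitting used DMSO as reference.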

[4] = target: Hepatocyte nuclear factor 3-beta (Homo sapiens) (UniProt Q9Y261); test: ATG_FoxA2_CIS: Attagene CIS-FACTORIAL HepG2 Assay for human Forkhead box A2 (FOXA2) (AID 2282942); conditions: HepG2 cis-reporter transcription factor activity, 24 h; actives raise or lower the signal
Hepatocyte nuclear factor 3-beta (Homo sapiens), sequence (Q9Y261 whole entry, looked up): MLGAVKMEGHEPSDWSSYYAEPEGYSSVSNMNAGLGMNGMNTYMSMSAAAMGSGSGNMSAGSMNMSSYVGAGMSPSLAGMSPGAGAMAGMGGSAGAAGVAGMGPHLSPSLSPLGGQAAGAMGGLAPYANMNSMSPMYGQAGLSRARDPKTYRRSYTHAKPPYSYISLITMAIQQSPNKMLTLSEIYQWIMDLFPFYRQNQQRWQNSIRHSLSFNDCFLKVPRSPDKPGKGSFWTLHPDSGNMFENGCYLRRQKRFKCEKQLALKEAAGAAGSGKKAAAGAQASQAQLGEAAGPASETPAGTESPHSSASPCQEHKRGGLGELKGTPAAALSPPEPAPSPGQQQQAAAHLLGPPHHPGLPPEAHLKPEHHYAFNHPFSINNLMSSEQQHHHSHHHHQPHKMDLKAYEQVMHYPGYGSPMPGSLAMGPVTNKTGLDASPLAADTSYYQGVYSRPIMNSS
In short: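 Cells: HepG2, transient multiplex reporter transfection. Exposure 24 h. Detection: reporter-specific RT-PCR, fluorescent labelling, restriction digest, capillary electrophoresis. Analysis: bidirectional curve fit, DMSO as negative control.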

[5] = ATG_FoxO_CIS: Attagene CIS-FACTORIAL HepG2 Assay for human Forkhead box O (FoxO) (AID 2282943); conditions: HepG2 Attagene cis-reporter, FoxO element, mRNA; actives raise or lower the signal
In short: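 HepG2 cells transiently transfected with cis-element-driven reporter units report endogenous FoxO activity. After 24 h chemical exposure, reporter mRNA quantified by RT-PCR, fluorescent labeling, HpaI digestion and capillary electrophoresis; bidirectional fit versus DMSO.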

[6] = ATG_GATA_CIS: Attagene CIS-FACTORIAL HepG2 Assay for human GATA Binding Protein (AID 2282944); conditions: HepG2 GATA cis-element reporter, Attagene multiplex mRNA; actives raise or lower the signal
In short: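 Transfected cis-reporter HepG2 cells were treated with chemicals for 24 hours. Total RNA was then converted to cDNA, amplified with reporter-specific primers and analysed by fluorescent capillary electrophoresis, using DMSO-treated wells as baseline.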

[7] = ATG_GLI_CIS: Attagene CIS-FACTORIAL HepG2 Assay for human Zinc Finger Protein GLI1 (AID 2282945); conditions: HepG2, Attagene cis-factorial reporter mRNA, GLI element; actives raise or lower the signal
In short: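 Transiently transfected HepG2 cells report endogenous transcription factor activity via cis-element-driven reporter units. After 24 h compound exposure, reporter mRNA was measured by RT-PCR with capillary electrophoresis; bidirectional fitting against DMSO baseline.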

[8] = ATG_ERE_CIS: Attagene CIS-FACTORIAL HepG2 Assay for Estrogen Response Element (ERE) (AID 2282940); conditions: HepG2 ERE cis-reporter, Attagene RNA transcript; actives raise or lower the signal
In short: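 Human liver cells (HepG2) bearing transiently transfected, promoter-regulated reporter units were exposed 24 h. Reporter mRNA induction was detected by capillary electrophoresis of labelled RT-PCR products and fitted bidirectionally to DMSO.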

[9] = ATG_GRE_CIS: Attagene CIS-FACTORIAL HepG2 Assay for human Glucocorticoid Response Elements (GRE) (AID 2282947); conditions: HepG2 GRE cis-reporter, Attagene multiplex mRNA; actives raise or lower the signal
In short: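 Endogenous transcription factor activity is read through cis-element reporter constructs transiently transfected into HepG2 cells. After 24 h treatment, labelled RT-PCR products are resolved by capillary electrophoresis; DMSO sets baseline for bidirectional curve fitting.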

[10] = target: Bile acid receptor (Homo sapiens) (UniProt Q96RI1); test: ATG_IR1_CIS: Attagene CIS-FACTORIAL HepG2 Assay for human Nuclear Receptor Subfamily 1 Group H Member 4 (NR1H4), IR1 submotif (AID 2282946); conditions: IR1 reporter transcription, actives raise or lower the signal
Bile acid receptor (Homo sapiens), sequence (Q96RI1 whole entry, looked up): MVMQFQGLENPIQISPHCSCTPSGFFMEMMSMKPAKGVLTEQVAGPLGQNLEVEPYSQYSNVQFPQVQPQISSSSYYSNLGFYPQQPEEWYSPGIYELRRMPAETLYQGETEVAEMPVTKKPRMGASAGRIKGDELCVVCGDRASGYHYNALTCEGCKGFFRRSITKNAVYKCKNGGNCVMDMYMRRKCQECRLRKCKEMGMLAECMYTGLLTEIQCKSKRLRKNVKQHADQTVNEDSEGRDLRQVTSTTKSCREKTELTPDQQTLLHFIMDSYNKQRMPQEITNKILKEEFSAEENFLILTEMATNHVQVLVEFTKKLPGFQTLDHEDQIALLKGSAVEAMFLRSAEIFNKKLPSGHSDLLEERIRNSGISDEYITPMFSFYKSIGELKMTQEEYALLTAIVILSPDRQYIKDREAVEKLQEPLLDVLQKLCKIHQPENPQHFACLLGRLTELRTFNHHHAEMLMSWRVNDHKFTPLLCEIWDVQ
In short: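 HepG2 cells transiently transfected with multiple cis-promoter-driven reporter units to measure endogenous transcription factor activity; 24 h exposure. Reporter mRNA read by RT-PCR, FAM labelling, HpaI digestion and capillary electrophoresis. Bidirectional fit versus DMSO.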

Measured: AC50

CC1(C)Cc2cccc(O)c2O1
not listed: [8] | [9] | [10]
inactive: all other assays above

O=C(O)C(F)(F)C(F)(F)C(F)(F)C(F)(F)C(F)(F)C(F)(F)F
not listed: [8] | [9] | [10]
inactive: all other assays above

COC(=O)c1sccc1S(=O)(=O)NC(=O)Nc1nc(C)nc(OC)n1
active: [8] 47.4 µM
not listed: [3] | [7] | [10]
inactive: all other assays above

C[C@H]1CCCC(=O)CCC/C=C/c2cc(O)cc(O)c2C(=O)O1
active: [1] 10.2 µM | [8] 0.00291 µM | [5] 10.3 µM
inactive: [2] | [4] | [6] | [7]

C=C(C)C#N
not listed: [8] | [9]
inactive: all other assays above

O=[N+]([O-])c1c(Cl)c(Cl)cc(Cl)c1Cl
not listed: [8] | [9]
inactive: all other assays above

Cl/C=C\C[N+]12CN3CN(CN(C3)C1)C2
active: [10] 44.6 µM
not listed: [3] | [4]
inactive: all other assays above

CCCCCCCCSC(=O)Oc1cc(Cl)nnc1-c1ccccc1
active: [5] 141 µM | [6] 149 µM
inactive: [1] | [2] | [8] | [4] | [7]

CC(C)(c1ccccc1)c1ccc(O)c(C(C)(C)c2ccccc2)c1
active: [1] 9.29 µM | [8] 5.86 µM | [5] 15.2 µM | [10] 2.78 µM
not listed: [3]
inactive: all other assays above

CCOC(=O)CP(=O)(OCC)OCC
not listed: [8] | [9]
inactive: all other assays above

ClC1=C(Cl)[C@]2(Cl)[C@@H]3[C@@H](Cl)[C@@H](Cl)C[C@@H]3[C@@]1(Cl)C2(Cl)Cl
inactive: [1] | [2] | [8] | [5] | [6] | [9]

Cc1ccccc1N
not listed: [8] | [9] | [10]
inactive: all other assays above

CC(C)(c1ccc(OCC2CO2)cc1)c1ccc(OCC2CO2)cc1 (stereo unspecified)
active: [1] 33.4 µM
not listed: [3] | [7] | [10]
inactive: all other assays above

C[C@]12CC[C@H](O)CC1=CC[C@@H]1[C@@H]2CC[C@]2(C)C(=O)CC[C@@H]12
active: [8] 0.987 µM
not listed: [3] | [10]
inactive: all other assays above

CC(C)c1ccc(CO)cc1
not listed: [8] | [9]
inactive: all other assays above

CC(C)CCCCCCOC(=O)c1ccccc1C(=O)OCCCCCCC(C)C
not listed: [3] | [7] | [10]
inactive: all other assays above

CCCCOCCOC(C)=O
not listed: [3] | [4] | [10]
inactive: all other assays above

OCC(O)CCl (stereo unspecified)
not listed: [3] | [7] | [10]
inactive: all other assays above

O=C(O)Cc1ccccc1
not listed: [8] | [9]
inactive: all other assays above

ClC1=C(Cl)[C@]2(Cl)[C@H]3[C@H]([C@H]4C=C[C@H]3C4)[C@@]1(Cl)C2(Cl)Cl
active: [8] 9.92 µM
not listed: [3] | [7] | [10]
inactive: all other assays above

c1ccc(N=NNc2ccccc2)cc1
inactive: [2] | [3] | [5] | [6]
active: [1] 83.5 µM | [4] 25.7 µM | [7] 163 µM

COc1ccc(OC)c(C=O)c1
not listed: [3] | [7] | [10]
inactive: all other assays above

ClCCBr
not listed: [3] | [9] | [10]
inactive: all other assays above

[O-][Cl+2]([O-])O
not listed: [8] | [9] | [10]
inactive: all other assays above

CCOP(OCC)OCC
inactive: [1] | [2] | [8] | [5] | [6] | [7]

COP(=O)(OC)OC
not listed: [3] | [10]
inactive: all other assays above

CCC(=O)c1ccccc1
not listed: [8] | [9]
inactive: all other assays above

Cc1cc(Cl)ccc1O[C@H](C)C(=O)O
not listed: [3] | [9] | [10]
inactive: all other assays above

CCCCP(CCCC)CCCC
active: [8] 72.5 µM
not listed: [3] | [9] | [10]
inactive: all other assays above

CC(C)(C)CC(C)(C)c1ccc(O)cc1
active: [10] 16.3 µM
inactive: [1] | [2] | [3] | [4] | [5] | [6] | [7] | [10] | [9]

CCC(=O)C(CC(C)N(C)C)(c1ccccc1)c1ccccc1 (stereo unspecified)
not listed: [3]
inactive: all other assays above
